L3MBTL1 block: inhibitors of human L3MBTL1; Q9Y468; AlphaScreen L3MBTL1–H3K9me1 peptide binding; Potency, µM (series often up to 57.1 µM), inactives show top-dose activity, negative = inhibition, usual class: inhibitors; 230,000 compounds, 0.66% hits; also: nearly all actives have a fitted effect of over 60% in size
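Displacement of a biotinylated histone H3(1-15) peptide monomethylated at Lys9 (75 nM) from L3MBTL1 (50 nM) was measured by AlphaScreen after a 30 min room-temperature compound incubation; cefsulodin titration served as intraplate control.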
BLM inh: inhibitors of human Bloom syndrome helicase BLM. recombinant BLM DNA unwinding, fluorescence dequenching. Potency, µM (doses to about 56.1 µM), inactives show at the top dose activity change, negative = inhibition, most hits filed as inhibitors. 350,000 compounds, 0.2% hits. AID 2528;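 also: plate controls were vehicle for no effect and no enzyme for full effect; nearly all actives have a fitted effect of over 35% in size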
APE1 inh: blocks human APE1 abasic DNA cleavage; Potency, µM (top dose mostly 65.8 µM), for inactives: at the top dose activity change, negative = inhibition, most hits filed as inhibitors; recombinant APE1, TAMRA/BHQ-2 abasic DNA cleavage fluorescence; 350,000 compounds, 0.35% hits; P27695;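 also: plate controls were vehicle for no effect and reference inhibitor for full effect; nearly all actives have a fitted effect of over 55% in size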
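Measures dequenching upon AP-site incision of a 5'-TAMRA/3'-BHQ-2 THF-containing duplex, 50 nM; human APE1 0.75 nM after 15 min room-temperature exposure to compound; kinetic three-point read at one-minute spacing.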
RECQ1 inh-1: inhibitors of human RECQ1 DNA helicase; RECQ1 DNA unwinding, red fluorescence kinetic read; Potency, µM (titrated, usually from 57.3 µM), without a hit: top-dose activity, negative = inhibition, usual class: inhibitors; 240,000 compounds, 0.54% hits;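 also: plate controls were vehicle for no effect and no enzyme for full effect; nearly all actives have a fitted effect of over 30% in size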
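50 nM RECQ1T1 preincubated 15 min with compound in Tris pH 8.0 buffer with MgCl2, DTT, Tween-20 and 2.5 ug/ml poly(dI-dC); started with 200 nM TAMRA/BHQ-2 forked duplex and 2 mM ATP. Unwinding read as fluorescence (525/598 nm), two reads 2 h apart.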
WRN helicase inh: blocks human WRN helicase. WRN helicase unwinding, fluorescent forked duplex, kinetic. Potency, µM (highest dose often 114 µM), inactives show at the highest dose activity change, negative = inhibition, usual class: inhibitors. Q14191. 360,000 compounds, 0.46% hits; also: nearly all actives have a fitted effect of over 55% in size
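Enzyme (20 nM final) and test compound sit together 15 min at room temperature before substrate addition. Substrate is a single-forked duplex oligonucleotide (100 nM) labelled with fluorophore and quencher, with 2 mM ATP; helicase unwinding raises red fluorescence, read kinetically.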
RECQ1 inh-2: RECQ1 helicase inhibition confirmed, round 2. shares compounds with RECQ1 inh-1. recombinant RECQ1 DNA unwinding, red fluorescence. Potency, µM (doses to about 119 µM), without a hit: top-dose activity, negative = inhibition, actives largely listed as inhibitors. 1,100 compounds, 15% hits. AID 504841; also: nearly all actives have a fitted effect of over 50% in size
* marks the source's active call; other numbers are inactive results; [ ] = dose if it differs, or a comment. In the library only some 0.92% were active in any assay of this set; here they are far more common. Calls follow the shape of the dose curve; as a rule, active = well fitted curve in the direction sought with a large enough effect; inconclusive = small, poorly fitted or top-dose-only effect, or another doubt; inactive = no such curve, though single readings can be large; an effect the other way counts as inactive or inconclusive. Unless noted, % is scaled to controls: 0 for no effect and ±100 for the full control effect; potency is read from the fitted curve at half-maximal effect.

`CC(C(=O)Nc1ccc(F)c(Cl)c1)N1Cc2ccccc2C1=O` (stereo unspecified) gave BLM inh -1.5%.
Cc1ccc(CSC2=Nc3sccc3C3=NC(=O)CN23)cc1 was read as L3MBTL1 block -9.3%, BLM inh -15.2%, APE1 inh 12.3%, RECQ1 inh-1 31.6µM*, WRN helicase inh -18.8% and RECQ1 inh-2 -4.0%.
`O=C(/C=C/c1ccco1)Nc1sc2c(c1C(=O)O)CCC2` gave L3MBTL1 block inconclusive, BLM inh 5.3%, APE1 inh inconclusive, RECQ1 inh-1 35.5µM*, WRN helicase inh -3.2%[11.6 µM] and RECQ1 inh-2 inconclusive.
COc1nnc(-c2ccc(N3CCOCC3)c(NC(=O)C3CCCCC3)c2)c2ccccc12 was read as L3MBTL1 block 6.0%, BLM inh -5.1%, APE1 inh 0.8%, RECQ1 inh-1 inactive and WRN helicase inh 5.2%.
`Cc1ccc(C2NC(=S)N3C(c4ccc(C)cc4)NC(=S)N23)cc1` (stereo unspecified) gave WRN helicase inh -1.5%.
Screening COc1ccc(N2C=C3C(=O)C(C)(OC(=O)C4CCCC4)C(=O)C=C3C=C2c2ccsc2)cc1 (stereo unspecified) returned BLM inh -0.2%[12.4 µM], APE1 inh -0.9%[12.4 µM] and RECQ1 inh-1 -16.0%[11.5 µM].
For CC(C)n1c(=S)[nH]c2scc(-c3cccs3)c2c1=O the results were L3MBTL1 block -0.8%, BLM inh 6.9%, APE1 inh inconclusive, RECQ1 inh-1 28.2µM*, WRN helicase inh -33.0% and RECQ1 inh-2 inconclusive.
Screening Cc1ccc(-c2nn3c(C)nnc3s2)cc1NC(=O)c1ccc(Br)o1 returned L3MBTL1 block -4.8%, BLM inh -2.7%, APE1 inh -1.7%, RECQ1 inh-1 -12.0% and WRN helicase inh -0.5%.
CC(C)(C)c1ccc(/C=C2\Oc3cc(O)ccc3C2=O)cc1 was read as BLM inh -9.9%, APE1 inh 15.4% and WRN helicase inh -12.7%.
For C[N+]1=C(/C=C/Nc2ccccc2Cl)C(C)(C)c2ccccc21 the results were L3MBTL1 block 4.1%, BLM inh -1.1%, APE1 inh inconclusive, RECQ1 inh-1 inconclusive and WRN helicase inh -31.4%[57.1 µM].
CCCN(CCC)C(=O)c1ccc2c(=O)n(Cc3ccco3)c(=S)[nH]c2c1 was read as L3MBTL1 block -14.7%, BLM inh inconclusive, APE1 inh inconclusive, RECQ1 inh-1 inconclusive, WRN helicase inh -9.5% and RECQ1 inh-2 -15.2%.
For C[C@@H]1C/C=C/C=C/C=C/C=C/[C@H](O[C@@H]2O[C@H](C)[C@@H](O)[C@H](N)[C@@H]2O)C[C@@H]2O[C@](O)(C[C@@H](O)C[C@H]3O[C@@H]3/C=C/C(=O)O1)C[C@H](O)[C@H]2C(=O)O the results were APE1 inh 0.1%[21 µM].
For CCn1c2ccccc2c2cc(NC(=O)COC(=O)c3ccccc3F)ccc21 the results were L3MBTL1 block 1.2%, BLM inh -1.1%, APE1 inh 3.4%, RECQ1 inh-1 3.4% and WRN helicase inh -8.7%[57.1 µM].
For Cc1ccc(Nc2c([N+](=O)[O-])ccc3nonc23)c(C)c1 the results were BLM inh -2.8%, APE1 inh -13.5% and WRN helicase inh -5.1%.
Screening N#CC(Cc1ccc(O)c(O)c1)C(=O)N1CCc2ccccc21 (stereo unspecified) returned APE1 inh 6.9% and RECQ1 inh-1 -3.8%.
COc1ccc(S(=O)(=O)N2c3ccc(Cl)cc3[C@](O)(c3ccccc3Cl)[C@@H]2C(=O)N2CCC[C@H]2C(N)=O)cc1OC was read as BLM inh 1.5%, APE1 inh -9.9% and RECQ1 inh-1 -0.8%.
Screening Cc1cc2c(NC(=O)Nc3ccccc3)cccc2nn1 returned L3MBTL1 block -23.1%, BLM inh 5.6%, APE1 inh inconclusive, RECQ1 inh-1 inconclusive, WRN helicase inh 0.3% and RECQ1 inh-2 -0.2%.
